Results: PubChem BioAssay (NCATS)
Results filed as inconclusive are left out. A call without a number means that no potency is given here. Active and inactive are the calls of the source. The call rests on the fitted dose curve; in most records, active means well fitted curve in the direction sought with a large enough effect; inconclusive means small, poorly fitted or top-dose-only effect, or another doubt; inactive means no such curve, though single readings can be large; an effect the other way counts as inactive or inconclusive.

What was measured:
[1] = target: Arylsulfatase A (Homo sapiens) (UniProt P15289); test: qHTS screen for enhancers of Arylsulfatase A (ASA1): LOPAC Validation Assay (AID 720538)
Outline: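 First, ASA-I179S fibroblasts from an MLD patient adhered for 6 hrs. Next, compounds were added for 48h. Then pNCS substrate (0.5mM final) with lysis buffer reacted 14h at room temperature before NaOH stop and fluorescence measurement.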

[2] = qHTS for compounds that reverse cellular toxicity of Amyloid beta (A-beta) peptide in yeast: LOPAC Validation Assay (AID 720559); conditions: Potency: rescue of growth toxicity; further: potency means the concentration at half of the fitted maximal effect
Outline: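 Activity is expressed relative to DMSO and an equimolar ferric chloride/clioquinol mix. Compounds were pinned into medium with A-beta-expressing yeast, grown 48 hr at 30 C, then read by absorbance at 600 nm.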

[3] = qHTS for Activators of Parkin Expression: LOPAC Validation Assay (NLuc Reporter) (AID 720572)
Outline: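 Parkin promoter-driven FLuc/NLuc neuronal reporter cells; 24 h plating, 7-pt dose response, 24 h at 37 C/5% CO2; FLuc then NanoLuc reagent, 10 min each, luminescence; DMSO/positive control normalized.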

[4] = qHTS for Activators of Parkin Expression: LOPAC Validation Assay (FLuc Reporter) (AID 720573; further: potency means the concentration at half of the fitted maximal effect)
Outline: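 A neuronal cell line harbouring FLuc and NLuc reporters behind the Parkin promoter was exposed to compounds for 24 h. Firefly luciferase signal, measured after 10 min with detection reagent, was scaled to DMSO and positive-control wells.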

Chain of Arylsulfatase A (Homo sapiens) (P15289 whole entry, looked up): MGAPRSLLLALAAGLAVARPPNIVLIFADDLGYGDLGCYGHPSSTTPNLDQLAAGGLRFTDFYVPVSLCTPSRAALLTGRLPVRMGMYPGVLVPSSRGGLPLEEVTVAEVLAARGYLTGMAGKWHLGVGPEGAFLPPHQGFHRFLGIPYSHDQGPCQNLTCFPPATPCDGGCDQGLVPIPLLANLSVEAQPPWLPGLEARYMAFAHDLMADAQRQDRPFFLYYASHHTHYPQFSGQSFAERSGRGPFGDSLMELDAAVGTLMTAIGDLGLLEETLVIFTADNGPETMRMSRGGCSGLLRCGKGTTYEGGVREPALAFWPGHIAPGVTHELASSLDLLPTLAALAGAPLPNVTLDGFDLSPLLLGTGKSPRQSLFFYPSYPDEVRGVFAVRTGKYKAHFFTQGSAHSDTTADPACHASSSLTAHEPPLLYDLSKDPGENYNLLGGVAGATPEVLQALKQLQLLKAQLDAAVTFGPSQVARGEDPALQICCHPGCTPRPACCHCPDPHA

| SMILES | Potency [1] | Potency [2] | Potency [3] | Potency [4] |
| --- | --- | --- | --- | --- |
| O=C(Nc1cccc(C(=O)Nc2ccc(S(=O)(=O)O)c3cc(S(=O)(=O)O)cc(S(=O)(=O)O)c23)c1)Nc1cccc(C(=O)Nc2ccc(S(=O)(=O)O)c3cc(S(=O)(=O)O)cc(S(=O)(=O)O)c23)c1 | inactive | inactive | inactive | inactive |
| CCCCC/C=C\CC(O)/C=C/c1cccc(CC(O)CCCCO)n1 (centres undefined) | inactive | inactive | inactive | inactive |
| NC(CCCP(=O)(O)O)C(=O)O (centres undefined) | inactive | inactive | inactive | inactive |
| C[N+](C)(C)CCOP(=O)(O)OP(=O)([O-])OC[C@H]1O[C@@H](n2ccc(N)nc2=O)[C@H](O)[C@@H]1O | inactive | inactive | inactive | inactive |
| Nc1nc(Cl)nc2c1ncn2[C@@H]1O[C@H](CO)[C@@H](O)[C@H]1O | inactive | inactive | inactive | inactive |
| CC(=O)SCC[N+](C)(C)C | inactive | inactive | inactive | inactive |
| NS(=O)(=O)C#Cc1ccccc1 | inactive | inactive | inactive | inactive |
| O=C1C(SCCO)=C(SCCO)C(=O)c2ccccc21 | inactive | inactive | inactive | inactive |
| CN(C)c1nc(N)c(C(=O)N=C(N)N)nc1Cl | inactive | inactive | inactive | inactive |
| Fc1ccc(C(OCCCc2cnc[nH]2)c2ccc(F)cc2)cc1 | inactive | inactive | inactive | inactive |
| O=c1[nH]c2cc(C(F)(F)F)ccc2n1-c1cc(C(F)(F)F)ccc1O | inactive | inactive | inactive | inactive |
| COc1ccccc1N1CCN(CCCCNS(=O)(=O)c2cccc3c(N(C)C)cccc23)CC1 | inactive | inactive | inactive | inactive |
| COc1ccc(NC(=O)/C=C/c2ccc(Cl)cc2)cc1 | inactive | inactive | inactive | 1.03 µM (active) |
| CC(C)Cc1ccc([C@H](C)C(=O)O)cc1 | inactive | inactive | inactive | inactive |
| Cc1ccc(S(=O)(=O)/C=C/C#N)cc1 | inactive | inactive | inactive | inactive |
| Nc1nc(Cl)nc2c1ncn2[C@@H]1O[C@H](COP(=O)(O)OP(=O)(O)OP(=O)(O)O)[C@@H](O)[C@H]1O | inactive | 18.4 µM (active) | inactive | inactive |
| Cn1cc(C2=C(c3ccc(Cl)cc3Cl)C(=O)NC2=O)c2ccccc21 | inactive | inactive | inactive | inactive |
| O=C(O)CCCC[C@@H]1CCSS1 | inactive | inactive | inactive | inactive |
| O=C1/C(=C/c2ccsc2)CC/C1=C\c1cccs1 | inactive | inactive | inactive | 18.4 µM (active) |
| C[N+](C)(CCCCCC[N+](C)(C)CCCN1C(=O)c2cccc3cccc(c23)C1=O)CCCN1C(=O)c2cccc3cccc(c23)C1=O | inactive | inactive | inactive | inactive |

| SMILES | Potency [1] | Potency [2] | Potency [3] | Potency [4] |
| --- | --- | --- | --- | --- |
| COc1ccc2c(c1)CCC1C2CC[C@@]2(C)C1CC[C@@H]2NCCCCCCN1C(=O)CCC1=O (some centres undefined) | inactive | inactive | inactive | inactive |
| C=CC(N)CCC(=O)O (centres undefined) | inactive | inactive | inactive | inactive |
| CSc1ccccc1N1CCN(CCCCCC(=O)NC2CCCc3ccccc32)CC1 (centres undefined) | inactive | inactive | inactive | inactive |
| Cc1cc2c(cc1Cl)N(C(=O)Nc1ccc(Oc3cccnc3C)nc1)CC2 | inactive | inactive | inactive | inactive |
| NC(=S)NCCC[C@H](N)C(=O)O | inactive | inactive | inactive | inactive |
| C=CC(=O)c1ccc(CCCCCC)cc1 | inactive | inactive |  | inactive |
| O=C(O)c1cc(=O)c2c(Cl)cc(Cl)cc2[nH]1 |  | inactive | inactive | inactive |
| CCCCCCCCCCCCCCCCCC(=O)NCC(COP(=O)([O-])OCC[N+](C)(C)C)OCC (centres undefined) | inactive | inactive |  | inactive |
| CC(C)NC[C@@H](O)c1ccc(O)c(O)c1 | inactive | inactive |  | inactive |
| O=C(O)[C@@H]1C[C@@H](C(=O)O)N1 | inactive | inactive |  | inactive |
| CO/N=C(\C(=O)N[C@@H]1C(=O)N2C(C(=O)O)=C(COC(C)=O)CS[C@H]12)c1csc(N)n1 | inactive | inactive |  | inactive |
| Nc1nc(SCc2ccc([N+](=O)[O-])cc2)c2ncn([C@@H]3O[C@H](CO)[C@@H](O)[C@H]3O)c2n1 | inactive | inactive |  | inactive |
| NCC1OC(O[C@H]2[C@H](O)[C@@H](OC3C(O)C(N)CC(N)C3OC3OC(CO)C(O)C(O)C3N)O[C@@H]2CO)C(N)C(O)C1O (some centres undefined) |  | inactive | inactive | inactive |
| C=C[C@H]1CN2CC[C@@H]1C[C@@H]2[C@@H](O)c1ccnc2ccc(OC)cc12 |  | inactive | inactive | inactive |
| N.N.N.N.N.N.N.N.N.N.N.N.N.N.O.O.[Ru+4].[Ru+5].[Ru+5] |  | inactive | inactive |  |
| Nc1ncnc2c1ncn2[C@@H]1O[C@H](COP(=O)(O)CP(=O)(O)OP(=O)(O)O)[C@@H](O)[C@H]1O |  | inactive | inactive |  |
| Brc1c(Br)c(Br)c2n[nH]nc2c1Br | inactive | inactive |  | inactive |
| CCCCCC(O)c1cccc(OCc2ccc3ccccc3n2)c1 (centres undefined) | inactive | inactive |  | inactive |
| N.N.O=C(O)C1(C(=O)O)CCC1.[Pt] |  | inactive |  |  |
| C[C@@H](CN1CCC(Cc2ccccc2)CC1)[C@@H](O)c1ccc(O)cc1 | inactive | inactive |  | inactive |

| SMILES | Potency [1] | Potency [2] | Potency [3] | Potency [4] |
| --- | --- | --- | --- | --- |
| c1ccc(-c2ccccn2)nc1 |  | inactive |  |  |
| CCCCC#Cc1nc(NC)c2ncn([C@@H]3O[C@H](CO)[C@@H](O)[C@H]3O)c2n1 |  | inactive | inactive |  |
| Nc1ncnc2c1c(I)cn2[C@@H]1C[C@H](N)[C@@H](O)[C@H]1O | inactive | inactive |  | 20.6 µM (active) |
| Fc1cccc(/C=N/N=C/c2cccc(F)c2)c1 |  | inactive | inactive |  |
| O=C1O/C(=C/Br)CCC1c1cccc2ccccc12 (centres undefined) | inactive | inactive |  | inactive |
| NC[C@H]1O[C@@H](n2cnc3c(N)ncnc32)[C@H](O)[C@@H]1O |  | inactive | inactive |  |
| CNc1ncnc2c1ncn2[C@@H]1O[C@H](CO)[C@@H](O)[C@H]1O |  | inactive |  |  |
| CCCCCCCCCCCCCCCC(=O)NCC(COP(=O)([O-])OCC[N+](C)(C)C)OCC (centres undefined) | inactive | inactive |  | inactive |
| CCCCCCCCCCCCCCCC(=O)OC(CC(=O)O)C[N+](C)(C)C (centres undefined) | inactive | inactive |  | inactive |
| Cc1cc(NC2CCCCC2)nc(-n2nc(C)cc2C)n1 | inactive | inactive |  | inactive |
| O=C(O)CC1CCCc2ccccc2C1O (centres undefined) | inactive | inactive | inactive | inactive |
| C#CCN1C(C)=C(C(=O)OC)C(c2cccc([N+](=O)[O-])c2)C(C(=O)OCC)=C1C (centres undefined) | inactive | inactive |  | inactive |
| COc1cc(C(O)CO)ccc1OS(=O)(=O)O (centres undefined) |  | inactive |  |  |
| COc1cccc(C(=O)NCCN2CCN(c3ccc(Cl)cc3)CC2)c1 | inactive | inactive | inactive | inactive |
| CCCCN1CCC(n2c(=O)[nH]c3ccccc32)CC1 |  | inactive | inactive | inactive |
| CC(C)(C)c1ccc(S(=O)(=O)/C=C/C#N)cc1 | inactive | inactive |  | inactive |
| N=C(N)SCCc1ccc(CCSC(=N)N)cc1 | inactive | inactive |  | inactive |
| COc1cc2nc(N3CCN(C(=O)OCc4ccccc4)C(C(=O)NC(C)(C)C)C3)nc(N)c2cc1OC (centres undefined) | inactive | inactive |  | inactive |
| C[N+]1(C)CCC(OC(=O)C(c2ccccc2)c2ccccc2)CC1 | inactive | inactive |  | inactive |
| C[N+](C)(C)CC(=O)[O-] | inactive | inactive |  | inactive |
